# Test results: PubChem BioAssay (EPA / NIEHS)
# Activity calls are given as the source filed them. The calls were made as follows: active = hit-call score of the fitted dose curve at least 0.9, where 1 is the maximum; inactive = score below 0.9.
# Read-out: Matrix Metallopeptidase 1 (MMP1), MMP1 (gene 4312)
# Experiment: BSK_BE3C_MMP1: BioMAP Diversity Plus: BE3C Assay for Matrix Metallopeptidase 1 (MMP1) Biomarker Activity (AID 2283024)
# Details: primary human bronchial epithelial cells; actives raise or lower the signal
# Protocol: BSK_BE3C is a cell-based, multiplexed-readout assay that uses bronchial epithelial cell, a human lung primary cell, with measurements taken at 24 hours after chemical dosing in a 96-well plate.BSK_BE3C_MMP1 is an assay component measured in the BSK_BE3C assay. It measures MMP-1 antibody related to regulation of gene expression using ELISA technology.Data from the assay component BSK_BE3C_MMP1 was analyzed into 1 assay endpoint. This assay endpoint, BSK_BE3C_MMP1, was analyzed with bidirectional fitting relative to DMSO as the negative control and baseline of activity. Using a type of binding reporter, gain or loss-of-signal activity can be used to understand changes in the signaling as they relate to the gene MMP1. Furthermore, this assay endpoint can be referred to as a primary readout, because this assay has produced multiple assay endpoints where this one serves a signaling function. To generalize the intended target to other relatable targets, this assay endpoint is annotated to the protease intended target family, where the subfamily is matrix metalloproteinase.
# The levels of cell surface (or secreted, indicated by the prefix "s") biomarker endpoints were measured by ELISA. Overt cytotoxicity to cells in confluent adherent cultures (all systems other than the BT system) was assessed by measuring total protein levels using sulforhodamine B (SRB) staining in parallel cultures at the time of biomarker measurements, indicated as SRB endpoints. For proliferation assays for adherent cell types, individual cell types are cultured at sub-confluence and relative cell numbers quantified by SRB staining at time points optimized for each system (48 h: 3C and CASM3C systems; 72 h: BT and HDF3CGF systems; 96 h: SAg system). SRB was performed by staining cells with 0.1% SRB after fixation with 10% TCA and reading wells at 560 nm.Viability and proliferation of PBMC (T cells) was quantified by Alamar Blue reduction for the SAg and BT systems. For PBMC viability (referred to as PBMC Cytotoxicity within the assay endpoint names), cells were plated (75,000/well in a 96-well plate) and then chemical samples added for 1 h before addition of activators, SEB and TSST-1 (20 ng/mL final concentration each). Cells were incubated for 90 h. Then, Alamar Blue (20 uL/well) (Invitrogen, Cat DAL1100) was added for 6 h, and the plates were read with a fluorescence microplate reader at 546/580 nm (excitation/emission). For PBMC proliferation, cells were plated and activated as above but incubated for only 16 h prior to addition of Alamar Blue. Plates were read after 6 h.
SMILES,outcome,AC50
Cc1nc(-c2ccc3c(c2)CCN(CCC2CCC(NC(=O)/C=C/c4ccc(F)cc4)CC2)CC3)no1 (stereo not given),inactive,–
C[C@]12C=CC(=O)C=C1CC[C@@H]1[C@@H]2C(=O)C[C@@]2(C)[C@H]1CC[C@]2(O)C(=O)CO,inactive,–
Oc1ccc2ccccc2c1N=Nc1ccccc1,–,3.97 µM (active)
O=C(OCCCCCOC(=O)c1ccccc1)c1ccccc1,inactive,–
COc1ccc(C)cc1N,inactive,–
O=[N+]([O-])C(CO)(CO)CO,inactive,–
c1cc(-c2ccncc2)ccn1,inactive,–
CCCc1cc(=O)[nH]c(=S)[nH]1,inactive,–
CCCCCCCC=O,inactive,–
CC1(C)NC(=O)NC1=O,inactive,–
CC1=C(/C=C/C(C)=C/C=C/C(C)=C/CO)C(C)(C)CCC1,inactive,–
CC1(C)CC(N=C=O)CC(C)(CN=C=O)C1 (stereo not given),inactive,–
CCCCCCC(=O)OCC,inactive,–
CC(=O)OC/C=C(\C)CCC=C(C)C,inactive,–
Cc1cccc(C)c1O,inactive,–
CN1CCN(Cc2cc(-c3ccc4[nH]c(=O)oc4c3)co2)[C@@H](c2ccc(F)cc2)C1,inactive,–
COc1ccc(S(=O)(=O)N2C(=O)[C@@](c3ccccc3OC)(N3C[C@H](O)C[C@H]3C(=O)N(C)C)c3cc(Cl)ccc32)c(OC)c1,inactive,–
Nc1ccc2c(c1)C(=O)c1ccccc1C2=O,inactive,–
CCCCCC(=O)O,inactive,–
Clc1cc(Cl)c(Cl)cc1Cl,inactive,–

SMILES,outcome,AC50
COCCOC[C@H](CC1(C(=O)NC2CCC(C(=O)O)CC2)CCCC1)C(=O)Oc1ccc2c(c1)CCC2 (stereo not given in full),inactive,–
CNCc1cc(F)ccc1Oc1ccc(Cl)c(Cl)c1,inactive,–
CC(CO)OC(C)CO (stereo not given) (tested in a mixture with another compound),inactive,–
O=C(O)Cc1ccccc1Nc1c(Cl)cccc1Cl,inactive,–
CN1CCCC1=O,inactive,–
Cc1ccc(N(C)C)cc1,inactive,–
CC(=O)C(C)=CC1C(C)=CCCC1(C)C (stereo not given),inactive,–
CCc1c(C(=O)NN2CCCCC2)nn(-c2ccc(Cl)cc2Cl)c1-c1ccc(Br)cc1,inactive,–
CCCCCCCCCCCC(=O)OC,inactive,–
CCOc1ccc2c(c1)C(C)=CC(C)(C)N2,inactive,–
Oc1ccc2c(c1)OC[C@@H](N1CCC(O)(c3ccc(F)cc3)CC1)[C@H]2O,inactive,–
Cc1ccccc1Cl,inactive,–
C=CCOC(=O)c1ccccc1C(=O)OCC=C,inactive,–
CCOC(=O)C(C)(C)Oc1ccc(Cl)cc1,inactive,–
COCCOCCOC,inactive,–
OC[C@@H](O)[C@@H](O)[C@H](O)[C@H](O)CO,inactive,–
COc1cc(S(=O)(=O)O)c(C)cc1N=Nc1c(O)ccc2cc(S(=O)(=O)O)ccc12,inactive,–
Cc1ccc(C)c(O)c1C,inactive,–
CCCCc1ccc2c(n1)[C@@H](c1ccc(OC)cc1C[C@H](C)C(=O)O)[C@H](C(=O)O)[C@H]2c1ccc2c(c1)OCO2,inactive,–
Nc1ccccc1N,inactive,–
